The list is not random: actives were taken first. Their share in the collection is about 4.5%.
GAA850 FXN act: frataxin GAA850 promoter activation; HEK293 lucGAA850 FXN promoter luciferase reporter, 24 h; percent of 10 µM SAHA response; activation, % at 6 µM; 360,000 tested, 0.56% active; AID 540364;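 active = activation above the average of all compounds screened plus 3 SD, cutoff fixed separately per campaign, cut at about 7.5% in these data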;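 note: 0% = DMSO wells and 100% = 10 µM SAHA wells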
DAX1 inh-1: DAX1 (NR0B1) inhibition, primary screen. HEK293T StAR-luciferase reporter, SF-1/DAX-1 repression relief. inhibition, % at 6.8 µM. 370,000 tested, 1.1% active;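 active = inhibition above the mean over all tested compounds plus 3 SD, cut at about 3.6% in these data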;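 note: 0% = DAX-1 cells with DMSO and 100% = cells lacking DAX-1 with DMSO; higher inhibition means more luminescence from relief of DAX-1 repression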
ssDAF-12 act: activators of S. stercoralis DAF-12 nuclear receptor; 370,000 tested, 1% active; activation, % at 6.8 µM; AID 652126; HEK293 ssDAF-12/GRIP1 lit1-tk-luc reporter, luminescence; % of 3 µM dafachronic acid response;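 active = activation above the mean over all tested compounds plus 3 SD, cut at about 0.9% in these data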;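 note: 0% = DMSO-only wells and 100% = 3 µM delta7-dafachronic acid wells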
hcDAF12 agonist: H. contortus DAF-12 activation, primary screen; HEK293 hcDAF-12 lit1-tk-luc reporter, luminescence; 0% DMSO, 100% Δ7-dafachronic acid; activation, % at 6.8 µM; 370,000 tested, 1.4% active;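 active = activation above the mean of all tested compounds plus 3 SD, cut at about 5.5% in these data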;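 note: 100% = response to 3 µM Δ7-dafachronic acid high control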
hgDAF-12 ag: activates the H. glycines DAF-12 receptor ligand-binding domain. HEK293 GAL4-hgDAF12 UAS-luciferase reporter, agonist luminescence; normalized to butyrate control. activation, % at 6.8 µM. 370,000 tested, 1.8% active. AID 687014;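 active = activation above a cutoff set at the mean of all screened compounds plus 3 SD, cut at about 10% in these data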;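 note: 0% = DMSO wells and 100% = sodium butyrate wells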
DAX1 inh-2: NR0B1 (DAX1) inhibition. P51843. 340,000 tested, 0.99% active. HEK293 Gal4-DAX1 luciferase reporter, luminescence. inhibition, % at 6.75 µM;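 active = inhibition above the mean over all tested compounds plus 3 SD, cut at about 4.2% in these data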;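 note: 0% = DAX1-transfected cells with DMSO and 100% = empty-vector control cells with DMSO; inhibition shows as a rise in luminescence from relieved DAX1 repression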
Target sequence (P51843 207-470 limits assumed): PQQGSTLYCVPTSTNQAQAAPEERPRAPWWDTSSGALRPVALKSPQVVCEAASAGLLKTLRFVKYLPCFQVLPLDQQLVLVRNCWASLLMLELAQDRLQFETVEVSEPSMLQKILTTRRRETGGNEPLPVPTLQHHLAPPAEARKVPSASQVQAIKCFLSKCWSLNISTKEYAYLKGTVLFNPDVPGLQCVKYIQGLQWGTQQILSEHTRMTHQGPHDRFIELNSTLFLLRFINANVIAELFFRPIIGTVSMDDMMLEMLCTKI
LXR ag: activates human LXR-beta, counter-screen for hcDAF-12 agonists | activation, % at 6.8 µM | 3,400 tested, under 10 active | AID 743027 | shares compounds with hcDAF12 agonist | HEK293 Gal4-LXR tk-luc reporter, luminescence, 24 h; normalized: DMSO 0%, positive control 100%;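 active = mean percent activation of the reporter above a cutoff set as the average over tested compounds plus their standard deviation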
hcDAF12 conf: hcDAF-12 agonism, confirmation assay; shares compounds with hcDAF12 agonist; HEK293 hcDAF-12 lit1-tk-luc reporter, luminescence; % of Δ7-dafachronic acid response; activation, % at 6.8 µM; 3,400 tested, 61% active;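 active = mean activation across triplicate tests above the threshold derived from the earlier primary screen, cut at about 5.5% in these data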;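 note: 0% = DMSO only wells and 100% = 3 µM Δ7-dafachronic acid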
Numbers without * were called inactive; . = no result shown.

SMILES	GAA850 FXN act	DAX1 inh-1	ssDAF-12 act	hcDAF12 agonist	hgDAF-12 ag	DAX1 inh-2	LXR ag	hcDAF12 conf
Cc1ccc2[nH]c(-c3ccccc3)cc(=O)c2c1	2	3	3.5*	13*	5	1	1	5
C=CCN1C(=O)[C@@H](CC(=O)NCc2ccccc2)[C@]2(C(=O)OC)CCCCC=C12	.	1	-1	-1	1	.	.	.
CCN(CCn1cccn1)C(=O)CCc1nnc(Cc2c[nH]c3ccccc23)o1	0	0	0	5	1	0	.	.
Cn1c(O)c(N=NC(=O)Cn2ccc(C(F)(F)F)n2)c2ccccc21	-1	0	-1	9.1*	2	-2	0	0
COc1ccc(NCc2nc3ccccc3n2C)cc1	5	2	2.4*	10.0*	12*	5.6*	1	12*
CCC(C)[C@H](NC(=O)N1CC(=O)Nc2ccccc21)C(=O)N[C@H](Cc1c[nH]c2ccccc12)C(=O)O (some centres not stated)	0	0	0	8.0*	0	1	0	3
CCCc1nc2c(c(=O)c3ccccc3n2C)c(=O)n1-c1ccc(F)cc1	-3	0	0	3	2	0	.	.
CCc1nc2oc3ccccc3c(=O)c2c(=O)n1-c1ccc(C)cc1	3	3	4.0*	12*	11*	.	1	14*
COc1ccc(C(=O)c2[nH]c(N)c(C(=O)NCCc3c[nH]c4ccccc34)c2-c2ccc(Br)cc2)cc1	.	1	1	3	0	.	.	.
COc1cccc2c1CCc1c-2nc2ccccc2c1C(=O)O	2	1	0	8.4*	12*	0	1	7.8*
CCCc1nc2oc3ccccc3c(=O)c2c(=O)n1-c1ccccc1	-3	0	1.2*	9.5*	4	.	1	8.0*
Cc1ccccc1N1CCN(S(=O)(=O)c2ccc3c(c2)n(C)c(=O)c(=O)n3C)CC1	.	-1	-1	-2	0	.	.	.
Cc1ccc(NCc2nc3ccccc3n2C)cc1C	2	3	1.7*	13*	13*	3	1	8.2*
Cc1ccc(C(=O)NC2CCCCN(Cc3ccc(Cl)cc3)C2=O)c(C)c1 (configuration not stated)	.	1	-1	-2	0	.	.	.
C=CCc1ccccc1OCC(O)CNC1CCCC1 (configuration not stated)	-2	0	-1	7.2*	-3	0	0	0
CCOC(=O)[C@@]12CCCC3=C1N(CCC3)C(=O)[C@H]2CC(=O)N1CCCC1	.	-1	-2	-3	-2	.	.	.
CCc1nc2oc3ccccc3c(=O)c2c(=O)n1-c1ccccc1	5	2	1.2*	8.8*	13*	3	1	8.7*
CN(C)[C@@H]1CCN(c2ccc3c(c2)OCCCN(C2CC2)S3(=O)=O)C1	.	-1	-1	1	1	.	.	.
CCC[C@H]1[C@@H](NC(=O)c2ccc(Cl)cc2)CC[C@@]23CCCN2C(=O)CCC[C@@H]13	.	.	-1	-2	2	.	.	.
COC(=O)[C@]1(CNC(C)=O)CC(=O)N(Cc2ccc(Cl)cc2)[C@@H]1c1ccc(OC)cc1	.	0	-1	1	-2	.	.	.
Cc1ccc(-n2c(C(C)C)nc3oc4ccccc4c(=O)c3c2=O)cc1	-3	2	2.9*	12*	12*	6.0*	1	13*
CCCc1nc2oc3ccccc3c(=O)c2c(=O)n1-c1ccc(C)cc1	-3	1	1.9*	11*	9	.	1	12*
O=S1(=O)CC2c3ccccc3CN2CN1Cc1ccc(F)cc1 (configuration not stated)	.	0	0	0	0	.	.	.
Cn1c(CNC2CCCCC2)nc2ccccc21	0	0	0	1	0	0	.	.
CC(C)N1CCCCC(NC(=O)c2ccc(Br)cc2)C1=O (configuration not stated)	.	0	-1	-3	0	.	.	.
